This is an account of results in PubChem BioAssay.

The structures appear in SMILES notation. The source made the active and inactive calls.

Test [1] can be described thus: E. coli DRC41 culture turbidity changes, primary screen, E. coli filamentation inducer project, strain DRC41, OD650, 48 h (AID 1152).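 Also: E. coli MC1000 strain DRC41 lacking acrAB efflux pump and sulA.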 The conditions noted are these: E. coli DRC41 (acrAB sulA), higher = more signal, called active from +8 up or from −8 down.
Test [2] is described as follows: small-molecule binders of probe aLefty1, primary screen, biochemical, small-molecule microarray, 635/667 nm fluorescence (AID 1153).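 Also: score merges spot fluorescence with signal-to-noise ratio from the scanned slide images.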 The conditions noted are these: higher = more signal.
Test [3] in a line: PSAC antagonists in infected red cells, primary screen, cell-based, P. falciparum Indochina, OD700, 1 h (AID 1154). As to conditions: P. falciparum Indochina infected RBC osmotic lysis, higher = more signal, called active from +8 up or from −8 down.
Test [4] in a line: PSAC antagonists in infected red cells, primary screen, cell-based, P. falciparum Indochina, OD700, 2 h (AID 1155).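 Also: lysis reports solute entry through the parasite surface anion channel PSAC; channel blockers reduce lysis of infected cells.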 The conditions noted are these: P. falciparum Indochina infected erythrocytes, osmotic lysis OD700; higher = more signal, called active from +8 up or from −8 down.
Test [5] can be described thus: osmotic lysis modulators in infected erythrocytes, primary screen, PSAC antagonist project, cell-based, P. falciparum Indochina, OD700, 3 h (AID 1156). The conditions noted are these: higher = more signal, called active from +8 up or from −8 down.
Test [6] is described as follows: PSAC antagonists in infected red cells, primary screen, cell-based, P. falciparum Indochina, OD700, 18 h (AID 1157). The conditions noted are these: P. falciparum Indochina infected erythrocytes, osmotic lysis OD700, 18 h; higher = more signal, called active from +8 up or from −8 down.
Test [7] is described as follows: modulators of S6 phosphorylation in cells, primary screen, cell-based, A549, cytoblot, luminescence, serum-stimulated (AID 1158).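 Also: serum-stimulated A549 lung adenocarcinoma cells; signal is phosphorylated S6 detected by cytoblot immunostaining with HRP secondary.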 The conditions noted are these: A549 phospho-S6 cytoblot, 5 h, higher = more signal.
Test [8] addresses NADPH oxidase 2 (Homo sapiens) (UniProt P04839). Put plainly: NOX2-dependent H2O2 signal modulators, primary screen, NOX inhibitor project, cell-based, HEK293-NOX2, PMA-stimulated, Amplex Red fluorescence (AID 1159). Also: test concentration not given here. The conditions noted are these: 45 min, higher = more signal, called active from +8 up or from −8 down.
In test [9] the target is NADPH oxidase 4 (Homo sapiens) (UniProt Q9NPH5). Put plainly: NOX4-dependent H2O2 signal modulators, primary screen, NOX inhibitor project, cell-based, HEK293-NOX4, tetracycline-induced, Amplex Red fluorescence (AID 1160). As to conditions: 45 min, higher = more signal, called active from +8 up or from −8 down.
Sequence of NADPH oxidase 4 (Homo sapiens) (Q9NPH5 whole entry, looked up): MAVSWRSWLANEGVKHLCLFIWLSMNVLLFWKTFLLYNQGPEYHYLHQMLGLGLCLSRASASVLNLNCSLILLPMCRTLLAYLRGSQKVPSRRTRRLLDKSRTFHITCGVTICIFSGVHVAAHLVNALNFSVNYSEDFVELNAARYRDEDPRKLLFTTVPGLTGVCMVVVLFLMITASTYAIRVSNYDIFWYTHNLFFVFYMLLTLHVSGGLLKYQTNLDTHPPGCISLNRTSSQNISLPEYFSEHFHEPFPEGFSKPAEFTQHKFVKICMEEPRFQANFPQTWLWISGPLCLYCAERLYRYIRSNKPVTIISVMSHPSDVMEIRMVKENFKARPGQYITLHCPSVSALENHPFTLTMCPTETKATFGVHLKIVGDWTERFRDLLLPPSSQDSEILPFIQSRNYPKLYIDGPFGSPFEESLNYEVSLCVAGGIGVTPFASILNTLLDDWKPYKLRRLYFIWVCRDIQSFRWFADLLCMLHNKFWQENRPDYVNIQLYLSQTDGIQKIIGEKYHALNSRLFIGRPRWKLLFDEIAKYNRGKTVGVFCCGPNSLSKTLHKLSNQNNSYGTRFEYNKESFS
Test [10] addresses NADPH oxidase 5 (Homo sapiens) (UniProt Q96PH1). The experiment in a line: NOX5-dependent H2O2 signal modulators, primary screen, NOX inhibitor project, cell-based, HEK293-NOX5, Amplex Red fluorescence (AID 1161). As to conditions: HEK293-NOX5, ionomycin, 45 min, higher = more signal.
Test [11] in a line: A549 cell viability effects, profiling panel, calcein-AM fluorescence, 48 h, basal (AID 1162). Also: test concentration not given here. As to conditions: higher = more signal.
Test [12] can be described thus: adipocyte viability effects, profiling panel, cell-based, 3T3-L1 adipocytes, calcein-AM fluorescence, 48 h, basal (AID 1163). Also: test concentration not given here. The conditions noted are these: 3T3-L1 adipocytes viability, higher = more signal.
Test [13] is described as follows: HepG2 cell viability effects, profiling panel, calcein-AM fluorescence, 48 h, basal (AID 1164). Also: test concentration not given here. The conditions noted are these: higher = more signal.
Test [14] can be described thus: MM1S cell viability effects, profiling panel, calcein-AM fluorescence, 48 h, basal (AID 1165).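 Also: viability of MM1S multiple myeloma cells under basal unstimulated conditions; test concentration not given here.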 As to conditions: higher = more signal.
A short description of test [15]: basal RPMI8226 viability, no added stimulus, profiling panel, cell-based, calcein-AM fluorescence, 48 h, PK04 Diversity Set (AID 1166).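 Also: cells grown under basal conditions without added stimulus; test concentration not given here.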 The conditions noted are these: RPMI8226 myeloma viability, higher = more signal.
Test [16] in a line: basal HepG2 mitochondrial membrane potential changes, profiling panel, cell-based, JC-1 fluorescence, 24 h, 100 nL compound (AID 1167). Also: test concentration not given here. As to conditions: higher = more signal.
Test [17] is described as follows: basal 3T3-L1 adipocyte mitochondrial potential changes, profiling panel, cell-based, JC-1 fluorescence, 3T3-L1 adipocytes, 24 h, 100 nL compound (AID 1168). Also: test concentration not given here. The conditions noted are these: JC-1 mitochondrial fluorescence, higher = more signal, called active from +8 up or from −8 down.
A short description of test [18]: basal RPMI8226 mitochondrial membrane potential changes, profiling panel, cell-based, JC-1 fluorescence, 24 h, 100 nL compound (AID 1169). Also: test concentration not given here. The conditions noted are these: RPMI8226 myeloma, JC-1 mitochondrial potential fluorescence, higher = more signal.
Test [19] in a line: basal MM1S mitochondrial membrane potential changes, profiling panel, cell-based, JC-1 fluorescence, 24 h, 100 nL compound (AID 1170). Also: test concentration not given here. The conditions noted are these: higher = more signal.
Test [20] is described as follows: A549 lung cancer cell viability effects, profiling panel, resazurin fluorescence, 24 h, PK04 Diversity Set (AID 1171). Also: test concentration not given here. The conditions noted are these: higher = more signal, called active from +8 up or from −8 down.

Sequence of NADPH oxidase 2 (Homo sapiens) (P04839 whole entry, looked up): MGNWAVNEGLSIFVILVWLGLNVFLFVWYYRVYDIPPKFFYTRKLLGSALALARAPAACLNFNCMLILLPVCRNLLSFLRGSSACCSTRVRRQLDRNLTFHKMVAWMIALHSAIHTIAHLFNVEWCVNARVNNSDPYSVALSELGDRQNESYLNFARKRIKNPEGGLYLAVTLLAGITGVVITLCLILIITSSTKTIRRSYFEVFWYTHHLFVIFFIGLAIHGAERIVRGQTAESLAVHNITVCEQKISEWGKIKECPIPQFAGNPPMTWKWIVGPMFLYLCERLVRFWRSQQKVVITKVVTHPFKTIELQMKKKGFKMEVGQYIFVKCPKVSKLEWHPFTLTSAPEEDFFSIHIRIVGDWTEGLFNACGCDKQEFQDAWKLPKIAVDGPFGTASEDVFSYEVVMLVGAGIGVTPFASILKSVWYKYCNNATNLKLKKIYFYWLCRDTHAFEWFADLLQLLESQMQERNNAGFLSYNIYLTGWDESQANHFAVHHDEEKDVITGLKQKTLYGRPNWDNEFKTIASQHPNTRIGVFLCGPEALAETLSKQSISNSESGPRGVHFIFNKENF
Sequence of NADPH oxidase 5 (Homo sapiens) (Q96PH1 whole entry, looked up): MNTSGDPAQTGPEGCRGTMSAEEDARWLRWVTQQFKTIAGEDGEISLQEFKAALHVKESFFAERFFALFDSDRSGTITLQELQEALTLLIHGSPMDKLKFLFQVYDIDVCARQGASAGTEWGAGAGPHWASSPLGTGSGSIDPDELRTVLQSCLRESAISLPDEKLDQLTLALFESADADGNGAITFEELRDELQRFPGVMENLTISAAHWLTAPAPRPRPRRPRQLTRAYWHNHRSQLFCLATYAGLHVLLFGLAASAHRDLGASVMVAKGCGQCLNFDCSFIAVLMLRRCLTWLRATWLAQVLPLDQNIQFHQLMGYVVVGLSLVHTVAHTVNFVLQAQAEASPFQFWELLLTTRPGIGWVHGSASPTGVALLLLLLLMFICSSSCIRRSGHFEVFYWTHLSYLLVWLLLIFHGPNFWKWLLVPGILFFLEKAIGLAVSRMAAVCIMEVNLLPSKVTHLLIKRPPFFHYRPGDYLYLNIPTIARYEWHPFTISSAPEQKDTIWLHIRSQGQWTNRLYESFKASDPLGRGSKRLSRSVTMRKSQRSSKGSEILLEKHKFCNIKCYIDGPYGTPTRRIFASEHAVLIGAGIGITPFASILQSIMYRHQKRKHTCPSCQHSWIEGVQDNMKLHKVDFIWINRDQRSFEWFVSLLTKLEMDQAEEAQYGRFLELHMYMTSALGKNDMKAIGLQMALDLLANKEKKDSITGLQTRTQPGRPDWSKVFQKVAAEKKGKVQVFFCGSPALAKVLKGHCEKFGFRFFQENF

Regarding `C=CC[C@@H]1C=C[C@H](ON=C2[C@H]3CCn4c(=O)n(-c5ccccc5)c(=O)n4[C@H]3[C@H](O)[C@@H]3O[C@H]23)[C@@H](CO)O1`, the z-score was -0.263 (inactive) in [1]; 1.56 (inactive) in test [3]; 1.07 (inactive) in [4]; 0.204 (inactive) in test [5]; 0.588 (inactive) in [6]; -1.02 in [7]. For the same molecule, the z-score in test [8] is -0.276 (inactive); in test [9], 0.964 (inactive); in [10] it was 0.394; in test [11], -0.547; in test [12] it was -0.203; in [13] it was -0.683. Moreover, the z-score is -1.21 in test [14]; -0.997 in test [15]; -0.568 in [16]; -1.65 (inactive) in test [17]; -0.172 in test [18]; 0.0203 in test [19]. For the same molecule, the z-score in test [20] is -0.674 (inactive). In addition, the composite z-score in [2] was -0.28.
`CCOC(=O)[C@H](CC(C)C)NC(=O)CCC1CC(OC(=O)NCc2cccc3ccccc23)CC2(CCCC(COC(=O)NCC3CCCCC3)O2)O1` (stereo not given in full): the z-score is -0.398 (inactive) in test [1]; 0.864 (inactive) in [3]; -1.04 (inactive) in test [4]; 0.552 (inactive) in test [5]; -1.35 (inactive) in [6]; 1.64 in test [7]. For the same molecule, the z-score is -2.61 (inactive) in [8]; -1.93 (inactive) in test [9]; -2.79 in test [10]; -0.15 in test [11]; 1.09 in test [12]; -0.993 in test [13]. Besides, the z-score was -2.66 in test [14]; -1.28 in [15]; 0.895 in test [16]; -0.0758 (inactive) in [17]; 0.273 in test [18]; -0.929 in [19]. In addition, in [20], the z-score is 0.945 (inactive). For the same molecule, the composite z-score in test [2] worked out at 0.183.
As to `CO[C@H]1COC(=O)CC=C[C@@H](C)[C@H](OC)COC(=O)CCC[C@@H]1C`, the z-score in test [1] is 0.398 (inactive); in test [3] it was -0.674 (inactive); in [4], -1.22 (inactive); in test [5], -0.518 (inactive); in [6] it was -2.08 (inactive); in [7] it was -0.0645. The z-score in [8] was 0.00516 (inactive); in [9], 0.612 (inactive); in test [10], 0.863; in test [11], -0.71; in test [12], -0.0523; in test [13] it was 0.0225. The z-score in [14] is 0.0987; in test [15], 0.102; in test [16], -0.639; in test [17] it was -0.399 (inactive); in [18], -0.509; in [19] it was -0.135. Also, the z-score in test [20] is 0.795 (inactive). In test [2], this molecule yielded a composite z-score of -0.216.
In the case of `C[C@H]1CC[C@H]2C(=O)O[C@H](COc3ccc(C(C)(C)C)cc3)CN2[C@@H]1c1ccc(Br)cc1`, the z-score is -0.421 (inactive) in test [1]; 0.683 (inactive) in test [3]; 0.237 (inactive) in test [4]; -0.889 (inactive) in [5]; 0.465 (inactive) in test [6]; -0.338 in test [7]. Further, the z-score is 0.215 (inactive) in [8]; 0.644 (inactive) in [9]; 0.974 in [10]; 0.354 in test [11]; 0.356 in test [12]; 0.573 in test [13]. Besides, the z-score in [14] was 0.0772; in test [15] it was -2.09; in test [16] it was -0.568; in test [17], -0.372 (inactive); in test [18], -0.841; in test [19] it was 1.33. In [20], the z-score is 0.636 (inactive). In addition, the composite z-score in [2] was -0.412.
Consider `COC(=O)CC=C[C@@H](C)[C@@H](C=NOCC[C@@H]1C=C[C@H](OC(C)=O)[C@@H](COC(C)=O)O1)OC`, for which the z-score is -0.35 (inactive) in [1]; 0.551 (inactive) in test [3]; 0.239 (inactive) in [4]; -0.5 (inactive) in test [5]; 0.171 (inactive) in test [6]; -0.801 in test [7]. For the same molecule, the z-score in test [8] is 0.464 (inactive); in test [9] it was 0.934 (inactive); in test [10] it was 0.855; in test [11] it was 1.29; in [12], -0.0264; in test [13], 0.436. The z-score was -0.616 in test [14]; 0.238 in test [15]; -0.514 in [16]; -0.43 (inactive) in test [17]; -0.133 in test [18]; -0.324 in [19]. Moreover, the z-score in test [20] is -0.393 (inactive). This molecule registered a composite z-score in test [2] of -0.0969.
As for `COC(=O)[C@@H]1CC[C@H](C)[C@@H](c2ccc(C)cc2)N1C(=O)c1ccc(C=NO[C@@H]2O[C@H](COC(C)=O)[C@@H](OC(C)=O)[C@H](OC(C)=O)[C@H]2OC(C)=O)cc1`, the z-score was -0.492 (inactive) in test [1]; -0.013 (inactive) in [3]; -0.647 (inactive) in test [4]; 0.819 (inactive) in test [5]; -1.79 (inactive) in test [6]; 1.02 in [7]. For the same molecule, the z-score in test [8] was -0.454 (inactive); in [9], -0.674 (inactive); in test [10], -2.1; in [11] it was -1.3; in test [12], 0.216; in test [13], -0.373. Besides, the z-score in test [14] was -0.82; in [15], -1.17; in test [16], 2.74; in [17], 0.28 (inactive); in test [18], -0.139; in test [19], 0.155. The z-score in [20] is 0.855 (inactive). For the same molecule, the composite z-score in test [2] amounted to 0.0391.
`CC(CCN1CCCCc2nc(C)c(C)cc21)=NOC[C@@H](C)[C@H](OCc1ccccc1)C(C)C`: the z-score is -0.605 (inactive) in test [1]; -0.0226 (inactive) in test [3]; -1.71 (inactive) in test [4]; 0.167 (inactive) in test [5]; -1.99 (inactive) in [6]; 1.08 in test [7]. In addition, the z-score in test [8] was -1.86 (inactive); in test [9], -0.629 (inactive); in [10] it was -3.18; in test [11] it was 0.139; in [12], 0.588; in [13], 1.39. Moreover, the z-score in test [14] is -1.5; in test [15], 0.327; in test [16], -0.728; in test [17], 0.155 (inactive); in test [18] it was 0.0506; in test [19], -1.06. In addition, the z-score in [20] is -0.472 (inactive). In test [2], the composite z-score is -0.502.
For `COC(=O)CC=C[C@@H](C)[C@@H](C=NO[C@@H](C)c1cn([C@H](CO)Cc2ccccc2)nn1)OC`, the z-score is -0.64 (inactive) in test [1]; -0.762 (inactive) in test [3]; -1.66 (inactive) in test [4]; -0.726 (inactive) in test [5]; -1.8 (inactive) in test [6]; 1.32 in [7]. Besides, the z-score in test [8] was -0.374 (inactive); in [9], 0.173 (inactive); in test [10] it was 0.874; in test [11], 0.52; in test [12], 1.03; in [13] it was 0.656. For the same molecule, the z-score in [14] is 0.354; in test [15], -0.609; in test [16], 0.341; in [17], 1.08 (inactive); in [18], 0.0532; in [19], 0.723. Moreover, the z-score in [20] was -0.493 (inactive). In addition, the composite z-score in [2] is -0.275.
`CCC1=NOC(CCC2CC(OC(=O)NCc3cccc4c3OCO4)CC3(CCCC(COC(=O)NCCc4ccccc4OC)O3)O2)C1` (stereo not given): the z-score in [1] is 0.572 (inactive); in test [3], 15.9 (active); in test [4] it was 2.99 (inactive); in test [5], -0.501 (inactive); in [6] it was 0.568 (inactive); in test [7], 0.0314. Besides, the z-score in test [8] was 0.642 (inactive); in test [9], -0.115 (inactive); in [10], 0.0819; in test [11], -1.02; in [12], 0.405; in test [13] it was -2.26. Besides, the z-score in test [14] is -3.6; in test [15], -3.84; in test [16] it was 0.559; in test [17] it was -0.197 (inactive); in test [18] it was -0.77; in [19], -2.17. The z-score in test [20] was 0.492 (inactive). The composite z-score in test [2] is -0.0573.
